LGR2 antag: Drosophila LGR2 receptor signaling inhibition; HEK293 LGR2, CRE-luciferase, bursicon-stimulated, 4 h; actives 0.35% (n = 380,000); inhibition, % at 9.99 µM;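 active = drop in luminescence signal, shown as inhibition above about 50% in the replicate tests, limit read from the data, passing the limit was not always enough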;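 note: agonist challenge used bursicon conditioned medium at about half maximal strength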
TROY signal inh: inhibitors of TROY-dependent NF-kB signaling | Q293 LMP1-TROYcd NF-kB luciferase reporter, 4 h | actives 0.98% (n = 360,000) | inhibition, % at 10 µM | AID 1347056;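 active = compounds whose plate-normalised and pattern-corrected inhibition of the luciferase reporter signal at the single screening dose is 50% or more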
EWS-Fli inh: EWS/Fli transcriptional activity inhibition | A673 NR0B1-luciferase reporter, viability-normalised | inhibition, % at 12.6 µM | actives 0.67% (n = 350,000) | AID 651661;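 active = mean inhibition of at least 50% after viability correction, with every replicate also passing that limit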;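 note: firefly luciferase signal divided by Alamar Blue viability fluorescence both relative to DMSO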
EBV LMP1 NFkB: Epstein-Barr LMP1 NF-kappaB reporter inhibition; inhibition, % at 12.5 µM; actives 0.69% (n = 350,000); AID 504558; LMP1-induced NF-kappaB luciferase reporter cells, luminescence; in the data active = inhibition above about 41%;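 note: 0% = neutral control wells and 100% = reference inhibitor control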
PAX8 reporter: inhibitors of PAX8 transcriptional activity in RMG-I cells. RMG-I TPO-luciferase reporter, SteadyGlo, 24 h. inhibition, % at 12.6 µM. actives 1.2% (n = 360,000);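 active = mean replicate inhibition at least 60% with every replicate also reaching 60%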;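 note: luciferase light reporting Pax8 driven TPO promoter activity; plate controls were median of neutral control wells for no effect and mitoxantrone controls for full effect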
TWEAK-Fn14 inh: TWEAK-Fn14 signaling inhibition; actives 2% (n = 360,000); inhibition, % at 10 µM; AID 1159606; TWEAK-stimulated Fn14 reporter cells, luciferase luminescence, 8 h; in the data active = inhibition above about 50%
* = called active by the depositor; . = no result shown. This is a sample that favours compounds with a hit; in the whole collection about 3.1% have one here.

SMILES | LGR2 antag | TROY signal inh | EWS-Fli inh | EBV LMP1 NFkB | PAX8 reporter | TWEAK-Fn14 inh
COc1cccc(NC(=O)CSc2nnc(-c3cc(C)n(-c4ccccc4)c3C)o2)c1 | . | 36 | . | 26 | -98 | 89*
O=C(N/C(=C/c1ccccc1Cl)C(=O)N1CCOCC1)c1ccccc1 | 1 | 3 | -1 | 67* | -7 | 9
O=C1c2ccc([N+](=O)[O-])cc2C(=O)N1c1ccc(Cl)cn1 | -6 | -12 | -3 | -2 | -23 | -2
CCc1ccc(/C=C2/SC(N3CCOCC3)=NC2=O)cc1 | -12 | -48 | -33 | 5 | -7 | -13
C[C@@H]1CN([C@H](C)CO)C(=O)c2cc(N(C)C)ccc2O[C@@H](C)CCCCO[C@H]1CN(C)Cc1ccccc1 | 5 | . | 2 | . | 0 | .
C[C@@H]1CN([C@H](C)CO)C(=O)c2cc(NS(=O)(=O)c3ccc(F)cc3)ccc2O[C@@H](C)CCCCO[C@@H]1CN(C)Cc1ccccc1 | 25 | . | 29 | . | 106* | .
Cc1ccnc(NC(=O)c2ccc3c(c2)NC(=O)C(C)S3)c1 (stereo not drawn) | 48 | 44 | 36 | 13 | -70 | 67*
CNS(=O)(=O)c1cccc(C(=O)OCC(=O)c2ccc3c(c2)OCCO3)c1 | 13 | -24 | 36 | 43* | 25 | 11
CN(C)CCOc1ccc(-c2c(-c3ccccc3)sc3ccccc23)cc1 | 12 | 16 | 41 | -17 | 80* | -32
Cn1nccc1C(=O)Nc1ccc(S(=O)(=O)N2CCCC2)cc1 | 5 | 6 | 3 | 6 | . | 1
Cc1ccc(S(=O)(=O)N2C[C@@H]3CCCC[C@@H]3[C@@H](C)[C@H]2c2cn(Cc3ccccc3)c3ccccc23)cc1 | 36 | 42 | 18 | 35 | 14 | 61*
Cc1ccc(S(=O)(=O)N(C)C[C@H]2Oc3ccc(NC(=O)Nc4ccc5c(c4)OCO5)cc3C(=O)N([C@H](C)CO)C[C@@H]2C)cc1 | -4 | . | 2 | . | 0 | .
CO[C@H]1CN(C)C(=O)c2ccc(NC(=O)c3ccccc3F)cc2OC[C@H](C)N(CC2CC2)C[C@@H]1C | -1 | . | -4 | . | . | .
COc1ccc(-n2c(=S)[nH]c3cc(C(=O)NCc4ccco4)ccc3c2=O)cc1OC | -12 | 9 | -2 | 2 | 5 | 4
COc1ccccc1-c1cc(C(F)(F)F)nc(S(=O)(=O)CCCC(=O)N2CCOCC2)n1 | . | 58* | . | -19 | . | 38
O=C1C(Nc2ccccc2)=C/C(=N/S(=O)(=O)c2cccs2)c2ccccc21 | . | 48 | . | 87* | . | 97*
NC(=S)N/N=C/c1ccccc1 | 10 | -4 | 11 | 3 | 12 | 9
Cn1c(CSCc2ccc(Cl)cc2)nnc1SCC(=O)Nc1nccs1 | 1 | 29 | . | 4 | . | 19
C[C@@H]1CN([C@@H](C)CO)S(=O)(=O)c2ccc(C#Cc3ccc(F)cc3)cc2O[C@H]1CN(C)C(=O)CN(C)C | 12 | . | 59* | . | . | .
O=C(C[C@H]1CC[C@@H]2[C@H](COC[C@H](O)CN2CC2CCCC2)O1)NCC1CC1 | 3 | . | 13 | . | . | .
C[C@@H]1CN([C@H](C)CO)C(=O)c2cc(C3=CCCCC3)cnc2O[C@H]1CN(C)S(C)(=O)=O | -1 | . | -11 | . | . | .
Cc1cc(C)c(Cc2c(C)nc3c(C(=O)NCc4ccco4)cnn3c2C)c(C)c1 | 56* | 88* | 34 | 12 | . | 73*
CN(C)c1cc(O)c(C(=S)Nc2ccccc2)c(N(C)C)c1 | . | -9 | . | -19 | 5 | 12
C[C@@H]1CN([C@@H](C)CO)C(=O)c2cccc(NC(=O)Nc3cccc4ccccc34)c2O[C@H]1CN(C)S(=O)(=O)c1cn(C)cn1 | 6 | . | . | . | . | .
COc1ccccc1NC(=O)N(C)C[C@@H]1OCc2cn(nn2)CCCC(=O)N([C@@H](C)CO)C[C@@H]1C | 6 | . | 4 | . | . | .
SMILES | LGR2 antag | TROY signal inh | EWS-Fli inh | EBV LMP1 NFkB | PAX8 reporter | TWEAK-Fn14 inh
C[C@H]1CN([C@@H](C)CO)C(=O)Cc2cc(NC(=O)Nc3cccc4ccccc34)ccc2O[C@H]1CN(C)Cc1ccc(C(F)(F)F)cc1 | 14 | . | -2 | . | 2 | .
Oc1ccc(N=Nc2ccc3c(c2)OCCO3)c2ncccc12 | -19 | 60* | 21 | -6 | 76* | 82*
O=C(c1ccccc1Br)N1CCN(Cc2ccc3c(c2)OCO3)CC1 | 8 | -3 | 6 | 43* | -15 | -15
CCOc1ccc(-c2nnc(SCc3nnc(-c4ccccc4)o3)n2-c2ccccc2F)cc1 | . | 61* | . | 16 | . | 52*
COc1cccc(CN(C(=O)Cc2c[nH]c3ccccc23)C(C(=O)NC2CCCCC2)c2cccs2)c1 (stereo not drawn) | . | 13 | . | 1 | 34 | 53*
CCS(=O)(=O)c1ncc(Cl)c(C(=O)Nc2ccc(C)cc2)n1 | 0 | 67* | 65* | -48 | 100* | 90*
